PI4K2A inh = blocks human PI4K2A kinase activity | Q9BTU6 | purified PI4K2A, ADP-Glo luminescence, 1 h; active compounds read low | activity change, negative = inhibition, % at 76.9 µM | 420,000 tested, 0.13% active | AID 1346378; in the data active = activity change below about -50%; inconclusive = mostly about -30% to -49%;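 note: -100% = wells without enzyme as full effect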
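In this quantitative HTS, ADP production by PI4K2A was quantified luminescently after 1 h at ambient temperature; 100 microM adenosine served as plate-quality control.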
GALK inhibitor = inhibitors of human galactokinase | P51570 | Purified GALK, Kinase-Glo residual ATP luminescence | Potency, µM (titrated, usually from 57.5 µM), without a hit: at the highest dose activity change, negative = inhibition, most hits filed as inhibitors | 270,000 tested, 0.007% active; note: potency is the fitted concentration of half-maximal effect
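Luminescence from leftover ATP (Ultra-Glo luciferase/luciferin) served as read-out after a 1 h room-temperature reaction of 5 nM GALK with 35 uM ATP and 100 uM galactose.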
rTrxR1 inhibitor = blocks rat thioredoxin reductase 1 | O89049 | recombinant rTrxR1, NADPH fluorescence consumption, selenite substrate | Potency, µM (titrated, usually from 114 µM), for inactives: top-dose activity change, negative = inhibition, most hits filed as inhibitors | 390,000 tested, 1% active; note: potency is the fitted concentration of half-maximal effect; nearly all actives have a fitted effect of over 65% in size
Target sequence (O89049 whole entry, looked up): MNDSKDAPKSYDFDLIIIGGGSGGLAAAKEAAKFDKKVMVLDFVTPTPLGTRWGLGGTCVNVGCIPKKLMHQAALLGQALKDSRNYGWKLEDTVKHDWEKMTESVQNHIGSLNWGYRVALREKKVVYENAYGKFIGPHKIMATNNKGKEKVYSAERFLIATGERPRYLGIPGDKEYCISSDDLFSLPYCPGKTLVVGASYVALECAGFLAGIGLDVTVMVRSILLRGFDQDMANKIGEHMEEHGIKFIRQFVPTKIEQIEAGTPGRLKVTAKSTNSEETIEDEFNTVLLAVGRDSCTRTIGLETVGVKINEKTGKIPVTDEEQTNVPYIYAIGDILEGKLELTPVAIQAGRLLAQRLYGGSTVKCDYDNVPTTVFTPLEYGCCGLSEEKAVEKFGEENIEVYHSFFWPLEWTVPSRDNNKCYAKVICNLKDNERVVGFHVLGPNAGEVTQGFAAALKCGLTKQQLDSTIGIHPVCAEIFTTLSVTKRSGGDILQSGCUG
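Rat TrxR1 (90 nM in the dispensed reagent) was pre-reduced with 400 uM NADPH for 5 min at room temperature, then incubated with compound for 15 min. After 400 uM selenite was added, NADPH fluorescence (Ex 340/Em 450 nm) was followed for 8 min.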
TrxR1 substrate = substrates of rat thioredoxin reductase 1. 390,000 tested, 0.01% active. O89049. purified TrxR1 substrate turnover, NADPH consumption readout. Potency, µM (top dose mostly 114 µM), inactives show at the top dose activity change, negative = substrate turnover; note: potency is the fitted concentration of half-maximal effect; nearly all actives have a fitted effect of over 50% in size
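Rat TrxR1, dispensed at 90 nM, was prereduced with 400 uM NADPH (final) for 5 min at ~22 deg C, then incubated with compound 15 min before 400 uM selenite. A first-read NADPH fluorescence drop versus no-compound background flagged substrates.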
The depositor's hits bear a star; i = inactive; ? = inconclusive; nt = not tested or not shown; [ ] = dose if it differs, or a comment. Rows were chosen to be rich in hits. Some 1.1% of all compounds tested hit in one or more screens of this group. Unless noted, calls come from the whole dose curve; as a rule, active = well fitted curve in the direction sought with a large enough effect; inconclusive = small, poorly fitted or top-dose-only effect, or another doubt; inactive = no such curve, though single readings can be large; an effect the other way counts as inactive or inconclusive. Unless noted, % is set by controls: 0 for no effect and ±100 for the full control effect.

SMILES | PI4K2A inh | GALK inhibitor | rTrxR1 inhibitor | TrxR1 substrate
O=C(NC(=S)Nc1cccnc1)c1cccc(Cl)c1 | -2 | nt | nt | nt
Fc1ccc(-c2cn3ccccc3n2)cc1 | -12 | 13% | 11% | nt
CC1CCCN(C(=O)/C(=C/c2ccco2)NC(=O)c2ccccc2)C1 (stereo not given) | -3 | -1% | ? | -3%
Cc1nnnn1/C(=C\c1ccccc1)C(=O)OCC(=O)Nc1cccc(S(=O)(=O)N(C)C)c1 | 7 | nt | 13µM* | -8%
C/C(=N/NC(=O)c1cccs1)c1c(C)[nH]n(-c2nc3ccccc3s2)c1=O | -66* | nt | 6% | -1%
COc1cc2cc3c(N)c(C(=O)Nc4sc(C)c(C)c4C#N)sc3nc2cc1OC | -50* | 0% | 10% | 9%
O=S(=O)(c1cccc(NC(=S)Nc2ccc(Br)cc2Cl)c1)N1CCOCC1 | -15 | -1% | 18µM* | 5%
CCCc1c(C)c2ccc(O)c(CN3CCN(c4ccc(F)cc4)CC3)c2oc1=O | 0 | nt | ? | 74%
Cc1ccc(-c2ccc(C(=O)NCc3ccc(Cl)cc3)o2)c2ccccc12 | -2 | nt | 32µM* | 12%
CCCn1c(SCc2nc(-c3ccc(OC)c(OC)c3)no2)nnc1-c1ccccc1 | 3 | nt | 0% | -4%
Cc1ccc(C(=O)c2c3ccc([N+](=O)[O-])cc3[n+]([O-])n2CCCN)cc1 | 1 | nt | 56µM* | 2%
Cc1ccc(Sc2c([N+](=O)[O-])ncn2C)cc1 | 1 | nt | ? | 1%
COc1cccc(CN2CCC2(C)C(=O)Nc2ccc3c(c2)OCO3)c1F (stereo not given) | 1 | nt | nt | nt
CCCOc1cc(N)ccc1C(=O)OCCN(CC)CC | 0 | nt | 30% | 8%
COc1ccc(CN2C(=O)c3ccnn3CC2(C)c2nnnn2-c2c(C)cccc2C)cc1 (stereo not given) | 1 | nt | nt | nt
Cc1ccc(S(=O)(=O)N2CCCC2C(=O)OCc2ccccc2)cc1 (stereo not given) | -1 | 3% | 12% | -5%
Cc1cc(Sc2ncnc(N)c2[N+](=O)[O-])ncn1 | 0 | 1% | ? | 9%[57.1 µM]
COc1cc(/C=C2\N=C3CCCCCN3C2=O)ccc1O | -3 | -1% | 50µM* | ?
O=C(NC(=S)NNS(=O)(=O)c1ccccc1)c1ccc([N+](=O)[O-])cc1 | 3 | -2% | 14µM* | -11%
Cc1ccc(/C=N/NC(=O)c2csc(C)c2)o1 | 1 | -1% | -26% | -3%
O=C(COC(=O)c1cccnc1Cl)c1ccccc1 | -71* | 1% | 12% | 3%
COc1ccc(S[C@]2(C(=O)N(C)C)CC(=O)N(S(=O)(=O)c3ccc(F)cc3)[C@@H]2c2ccc(OC)cc2)cc1 | -4 | nt | nt | nt
CC1=C(/C=C/C(C)=C/C=C/C(C)=C\C(=O)O)C(C)(C)CCC1 | 0 | nt | 35µM* | 3%[57.1 µM]
CC1(C)Cc2c(C#N)c(N)sc(=S)c2CS1 | ? | 0% | 14µM* | 6%[57.1 µM]
CC(=O)c1ccc2c(c1)C1C=CCC1C(c1ccncc1)N2 (stereo not given) | -9 | 0% | ? | -9%
SMILES | PI4K2A inh | GALK inhibitor | rTrxR1 inhibitor | TrxR1 substrate
Cc1cc(O)c(CN(C)C)c2c1C(=O)/C(=C/c1ccco1)O2 | -15 | nt | 56µM* | -12%
Cc1ccc(CNC(=O)c2c(-c3ccccc3Cl)noc2C)cc1 | 2 | nt | 1% | -3%
COc1ccc(C2=NOC(C)(c3nnc(-c4ccncc4)o3)C2)cc1 (stereo not given) | -60* | nt | ? | 2%[57.1 µM]
C[N+](C)(CCOc1ccccc1)Cc1cccs1 | 0 | nt | nt | nt
Cc1ccc(C)c2[nH]c(=O)c(C(c3nnnn3C(C)(C)C)N3CC=C(c4ccc(F)cc4)CC3)cc12 (stereo not given) | -3 | -1% | 71µM* | 11%[0.457 µM]
O=C1C=CC(=O)N1 | 1 | nt | 2µM* | 6%
CCOc1cc(-c2nc(-c3ccc(-c4ccc(C)cc4)nc3OC)no2)cc(OCC)c1OCC | 1 | nt | 26% | 13%
Cc1ccc(S(=O)(=O)N(C)C)cc1NC(=O)COC(=O)c1ccc(Cl)cc1 | -2 | 8% | 20% | 4%
Cc1ccc(C(=O)c2coc3c2C(=O)C(=O)c2ccccc2-3)cc1 | -7 | 1% | 8% | -3%
CN(Cc1ccco1)C(=O)CCc1nc2sc3c(c2c(=O)[nH]1)CCCC3 | -22 | -3% | 18µM* | -3%
COc1cccc(C(=O)N2c3nc(-c4ccco4)nn3C3(CCCCC3)[C@@H]3CCCC[C@@H]32)c1 | 2 | nt | 8.9µM* | 6%
CC1=C(C#N)c2nc(N)c(C#N)c(C)c2/C1=C\c1ccc(OCC(=O)O)c(Cl)c1 | -5 | -13% | 50µM* | 10%
O=C(CC1Oc2ccccc2NC1=O)NCc1ccccc1 (stereo not given) | 0 | 2% | 10% | -1%
CC(C)C(=O)OCc1cccc(OC(=O)[C@@H]2N3C(=O)[C@@H](NC(=O)Cc4ccccc4)[C@H]3SC2(C)C)c1 | -5 | nt | nt | nt
CCCc1cc(=O)oc2c(CN3CCN(C)CC3)c(O)c(Cl)cc12 | -2 | 6% | 40µM* | i
CN(C)CCC(=O)C(Cc1ccccc1)c1ccccc1 (stereo not given) | 30 | nt | 0.25µM* | 0%
Oc1ccc(NC(=S)Nc2ccccc2)cc1 | -16 | 4% | -7%[57.1 µM] | 16%[57.1 µM]
COC(=O)C(NC(=O)CC(C)C)(Nc1nc2c(s1)CCCC2)C(F)(F)F (stereo not given) | -3 | nt | -10% | -10%
CCN(CC)CCN(C(=O)CCS(=O)(=O)c1ccccc1)c1nc2c(C)cc(C)cc2s1 | 2 | 6% | ? | -3%
COc1cccc(Cn2nnc(C(=O)NCc3ccc(Cl)cc3Cl)c2N)c1 | -1 | nt | 37%[2.29 µM] | 27%[2.29 µM]
O=[N+]([O-])c1c(Nc2cccc(O)c2)cc(Cl)c2nonc12 | -9 | -6% | 0.89µM* | -16%
COc1ccc(-c2csc3ncnc(N4CCN(C(=O)c5ccco5)CC4)c23)cc1 | -2 | nt | 56µM* | 9%
COc1ccc(CCNC(=O)CS(=O)Cc2nc(-c3ccccc3F)oc2C)cc1OC (stereo not given) | 9 | -2% | 50µM* | 24%
COc1cc(NC(=S)Nc2ccc(S(=O)(=O)N3CCOCC3)cc2)cc(OC)c1OC | 2 | -2% | 14µM* | 10%
O=C(CS(=O)(=O)c1ccccc1)c1cc2cc(F)ccc2oc1=O | ? | -14% | 7% | 3%
Cc1ccc2cc(CN(Cc3ccco3)Cc3nnnn3Cc3ccco3)c(=O)[nH]c2c1 | nt | nt | ? | -6%
COc1ccc(C(NC(=O)/C=C\c2ccco2)c2ccc(OC)c(OC)c2)cc1 (stereo not given) | -2 | -1% | 8.9µM* | -5%
c1ccc(Oc2c3ccccc3nc3ccccc23)cc1 | 2 | 1% | 8.9µM* | 13%[57.1 µM]
Cc1ccc(N2CC(NC(=O)c3ccccc3Br)CC2=O)cc1 (stereo not given) | -1 | nt | -2%[57.1 µM] | 0%[57.1 µM]
COc1cc2c(cc1OC)C1=C(C#N)COCN1CC2 | -10 | 3% | 13µM* | 20%

Assay outcomes (PubChem BioAssay)
